Assay outcomes deposited in PubChem BioAssay by several laboratories.
Most compounds without a hit are left out; they make up all but 3.1% or so of the library.
KCC2 mod = KCC2 cotransporter modulators, thallium flux, primary screen, cell-based, HEK293 KCC2, FluoZin-2 fluorescence, MLSMR; B-score of Tl+ flux slope (higher = more flux/activation; lower = inhibition) at 10 µM; KCC2 cells, thallium flux FluoZin-2 fluorescence; Solute carrier family 12 member 5 (Homo sapiens), Q9H2X9; AID 1456, 2008; 190,000 tested, 2.2% active;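 active = thallium flux slope and its plate-corrected score both differing from the plate sample mean at a set confidence after two filtering rounds, in either direction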;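 also: slope of fluorescence scaled to starting intensity during 10 to 20 s after thallium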
EP2 modulator = EP2 receptor modulators, cAMP readout, primary screen, cell-based, HTRF cAMP, PGE2 stimulation; induction, % at 25 µM; 260,000 tested, 0.83% active; EP2-expressing cells, cAMP HTRF FRET, PGE2 co-stimulation; AID 940, 2007;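 active = compounds whose cAMP rise, as percent of the full-agonist control response, exceeds 60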;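 also: rat C6 glioma line stably carrying human EP2 under a CMV promoter; the protocol text gives 20 µM as final concentration; 100% = response of wells given 1 µM PGE2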
Target sequence (P43116 whole entry, looked up): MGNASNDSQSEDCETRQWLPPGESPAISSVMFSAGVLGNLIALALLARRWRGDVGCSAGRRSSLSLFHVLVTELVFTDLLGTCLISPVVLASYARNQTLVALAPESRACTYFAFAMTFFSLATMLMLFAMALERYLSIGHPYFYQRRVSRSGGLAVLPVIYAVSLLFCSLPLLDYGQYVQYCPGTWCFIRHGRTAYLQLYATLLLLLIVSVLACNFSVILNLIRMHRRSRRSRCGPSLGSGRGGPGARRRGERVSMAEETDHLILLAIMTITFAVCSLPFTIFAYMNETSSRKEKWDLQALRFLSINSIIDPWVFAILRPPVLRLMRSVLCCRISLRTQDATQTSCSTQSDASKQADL
PGE2 EP2 inh = human EP2 receptor antagonists, primary screen, TR-FRET cAMP, C6 glioma cells. AID 1422, 2008. C6 glioma cells expressing human EP2; cells stimulated with saturating PGE2. Prostaglandin E2 receptor EP2 subtype (Homo sapiens), P43116. 260,000 tested, 0.52% active. inhibition, % at 25 µM;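 active = percent inhibition above 40 after rounding to a whole number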;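 also: rat C6 glioma host cells with rolipram phosphodiesterase inhibitor present; the protocol text gives 20 µM as final concentration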
S1P3 antagonist = S1P3 receptor antagonists, primary screen, cell-based; Sphingosine 1-phosphate receptor 3 (Homo sapiens), Q99500; CHO S1P3 NFAT-BLA reporter, FRET fluorescence, antagonist mode; inhibition, % at 4.98 µM; 170,000 tested, 0.27% active; AID 485, 2006;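 active = inhibition above the plate cutoff, the mean inhibition of test wells on that plate plus 3 SD, cut at about 28% in these data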;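 also: cells challenged with S1P at its EC80 of 0.8 µM; blue over green emission ratio from cleaved BLA substrate after 4 h stimulation; 0% = S1P-stimulated wells and 100% = unstimulated DMSO-only wells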
Target sequence (Q99500 whole entry, looked up): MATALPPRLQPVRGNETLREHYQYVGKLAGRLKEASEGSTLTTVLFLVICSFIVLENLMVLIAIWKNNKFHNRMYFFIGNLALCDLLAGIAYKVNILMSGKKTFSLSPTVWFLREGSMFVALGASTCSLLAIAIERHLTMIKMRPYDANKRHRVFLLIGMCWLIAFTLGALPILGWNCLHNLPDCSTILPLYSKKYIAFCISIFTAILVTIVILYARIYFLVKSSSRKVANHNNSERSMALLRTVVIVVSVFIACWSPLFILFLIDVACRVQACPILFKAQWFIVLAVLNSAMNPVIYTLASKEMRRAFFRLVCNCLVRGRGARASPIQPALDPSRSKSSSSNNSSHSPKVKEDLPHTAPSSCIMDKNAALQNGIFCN
KCC2 secondary = KCC2 modulators in sodium-free buffer, confirmation, cell-based, HEK293 KCC2, thallium flux, secondary assay. FluoZin2 fluorescence; stronger effect = higher value. 3,700 tested, 15% active. shares compounds with KCC2 mod. AID 1713, 2009. normalised thallium flux (F/F0 slope) at 10 µM;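 active = thallium flux slope above the same plate's solvent-only control mean plus 3 SD; inconclusive = the two replicate wells disagree; inactive = no significant difference from solvent-only control wells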
KCC2 bumet counter = thallium flux persisting under bumetanide in KCC2 cells, confirmation, counter-screen for KCC2 modulator project, cell-based, HEK293 KCC2, FluoZin2, secondary assay 3; shares compounds with KCC2 mod; HEK293-KCC2 + bumetanide/ouabain; stronger effect = higher value; normalized thallium flux at 10 µM; 3,700 tested, 49% active; AID 1714, 2009;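 active = thallium entry rate above the same plate's blocked-transporter control wells by more than 3 SD; inconclusive = the two repeat wells disagree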;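 also: raw slope of fluorescence over initial fluorescence between 10 and 20 s after thallium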
KCC2 secondary2 = KCC2 modulators without ouabain present, confirmation, cell-based, HEK293 KCC2, thallium flux, FluoZin2, secondary assay 2. 3,700 tested, 23% active. normalized thallium flux at 10 µM. AID 1715, 2009. thallium flux FluoZin2 fluorescence; actives lie on both sides; F/F0 rise rate, 10–20 s post-thallium. shares compounds with KCC2 mod;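 active = thallium flux slope more than 3 SD above or below the plate's solvent-only control mean, mostly below; inconclusive = the two repeat wells disagreed; inactive = no significant shift from solvent-only controls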;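 also: raw slope with 0.1% DMSO as baseline and bumetanide as block control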
HEK counter1 = thallium flux modulation in parental HEK cells, confirmation, counter-screen for KCC2 modulator project, cell-based, counterscreen 1 | shares compounds with KCC2 mod | HEK293 parental cells, thallium flux FluoZin2, ouabain; baseline-ratio fluorescence slope, 10–20 s after thallium | thallium flux rate (normalised fluorescence) at 10 µM | 3,700 tested, 46% active;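 active = thallium flux rate significantly above the same plate's solvent-only control wells, beyond their mean plus 3 SD; inconclusive = the two replicate wells gave conflicting results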
KCC2 ouabain = KCC2 inhibitors and activators, ouabain retest, confirmation, HEK-KCC2 cells | shares compounds with KCC2 mod | HEK293-KCC2, thallium flux FluoZin2 fluorescence; bidirectional: low = inhibitor, high = activator | raw Tl+ flux slope (below DMSO = inhibition, above = activation) at 10 µM | 3,700 tested, 48% active;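 active = thallium flux slope beyond 3 SD from same-plate DMSO control mean in most replicates, usually higher, sometimes lower; inconclusive = repeat tests gave conflicting results; inactive = no significant difference from controls in most replicates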;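 also: slope of initial-normalized fluorescence between seconds 10 and 20 after thallium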
HEK293 Tl flux2 = native HEK Tl+ uptake effects, second counter-screen – HEK cells, counterscreen 2, counter-screen for KCC2 modulator project, confirmation. HEK293 parental, thallium flux FluoZin-2 fluorescence slope. thallium flux slope at 10 µM. 3,700 tested, 33% active. shares compounds with KCC2 mod;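 active = thallium flux slope above the same plate's solvent-control mean plus 3 SD in both duplicate wells; inconclusive = duplicate wells that disagreed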;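 also: run without ouabain in cells lacking the KCC2 cotransporter; slope of fluorescence scaled to its starting value between 10 and 20 s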
An asterisk follows results filed as active; ? = inconclusive; . = not tested or not shown.

SMILES	KCC2 mod	EP2 modulator	PGE2 EP2 inh	S1P3 antagonist	KCC2 secondary	KCC2 bumet counter	KCC2 secondary2	HEK counter1	KCC2 ouabain	HEK293 Tl flux2
CC(C(=O)NC1CCCC1)N(C(=O)c1ccc(CN2CCOCC2)o1)c1ccc(Cl)cc1 (configuration not stated)	.	-14.0	5.8	.	.	.	.	.	.	.
C=CCn1c(CCC(O)CCCCC)n[nH]c1=S (configuration not stated)	-0.00058	7.0	11.2	-0.3	.	.	.	.	.	.
Cc1cc(Br)ccc1OCC(=O)NNC(=O)c1cnccn1	8.78*	4.4	8.8	-0.1	0.017	0.027*	?	0.0222*	0.0281*	0.0236*
O=C(CSc1nnc(CNc2ccccc2)o1)c1ccc2c(c1)OCCO2	-4.39*	-29.1	11.3	2.4	0.00592	?	0.0238*	0.00833	?	0.0111
O=C(Cc1cccs1)Nc1ccc(S(=O)(=O)N2CCCC2)cc1	-3.75*	-43.5	5.4	-8.4	0.00771	0.00605	0.0346	0.00402	0.0204	0.0107
CCC1CCc2[nH]nc(C(=O)O)c2C1 (configuration not stated)	4.28*	18.6	6.0	.	0.00984	0.00696	0.0295	0.00664	0.021	0.00978
CN(C)c1ccc(/C=C/c2ccncc2)cc1	.	-10.4	8.8	-15.1	0.0032*	-0.004*	0.0212*	0.00313*	0.00583*	?
COc1ccc2nc(N=Nc3ccc(N(C)C)cc3)sc2c1	0.109	3.8	.	.	.	.	.	.	.	.
O=C1CC(c2nc3ccccc3[nH]2)CN1Cc1ccccc1 (configuration not stated)	-3.43*	1.3	13.4	-27.2	0.0117*	?	0.0303	0.00815	0.0209	0.0106
Fc1ccc(NC(=S)N/N=C/c2ccc(F)c(F)c2)cc1	26.6*	-60.2	9.5	-7.6	0.0162*	0.063*	0.0311	0.0223*	0.0439*	0.013*
COCC(=O)Nc1cc(OC)ccc1OC	.	26.9	12.0	-33.8	0.0103	?	0.0347	?	0.0228	?
O=C(COc1ccc2ccccc2c1)NNC(=O)c1cnccn1	0.426	-9.6	5.9	-14.6	.	.	.	.	.	.
Cc1onc(C(=O)N2CCN(Cc3ccccc3)CC2)c1[N+](=O)[O-]	-4.1*	22.7	10.3	-8.1	0.00884	0.00654	?	0.00749	0.0194*	0.0104
O=c1c(-c2ccc(F)cc2)coc2cc(O)ccc12	-5.76*	2.9	10.4	-8.3	0.00838	0.00655	0.0275	0.00779	0.0206*	?
CC(C)(C)NC(=O)CSc1nnc(Cc2ccccc2)n1Cc1ccco1	.	40.4	7.2	.	.	.	.	.	.	.
Cc1nn(C)cc1S(=O)(=O)N1CCCC(CN2CCCC2)C1 (configuration not stated)	.	-51.2	2.6	.	.	.	.	.	.	.
CCCCOC(=O)n1c(=O)oc2ccccc21	-4.28*	0.0	4.9	18.4	0.0117*	0.00577	0.0362	0.00709	0.0214	0.0106
Cc1cc(C)c2[nH]c(=O)c(CN(CCCN(C)C)C(=O)Nc3cccc(Cl)c3)cc2c1	.	-70.2	12.6	.	.	.	.	.	.	.
CCCC(c1nnnn1Cc1ccccc1)N(Cc1ccco1)Cc1cc2cc(C)c(C)cc2[nH]c1=O (configuration not stated)	.	33.1	11.6	.	.	.	.	.	.	.
OC(CN1CCC2(CC1)CC(O)c1cc(Cl)ccc1O2)c1ccc(F)cc1 (configuration not stated)	.	-84.2	14.0	.	.	.	.	.	.	.
COC(=O)c1ccc(C(C(=O)NCc2ccccc2)N(Cc2ccco2)C(=O)c2cnccn2)cc1 (configuration not stated)	.	-10.1	10.2	-5.8	.	.	.	.	.	.
Cc1ccc(-n2c(SCC(=O)NC3CCS(=O)(=O)C3)nc3ccccc3c2=O)cc1 (configuration not stated)	-0.574	-9.8	8.8	-16.2	.	.	.	.	.	.
CC(=O)N=c1sc2cc(C)ccc2n1C	-0.574	35.6	6.0	7.0	.	.	.	.	.	.
Cc1ccccc1OCc1n[nH]c(=S)n1Cc1ccccc1	6.07*	19.4	2.8	6.2	0.00754	0.0288*	0.0407*	0.0241*	0.0299*	0.0307*
CCc1c(C)[nH]c2ccccc2c1=O	7.59*	11.0	8.2	-36.8	0.00692	?	0.0273	0.00772	0.0189	0.0103
SMILES	KCC2 mod	EP2 modulator	PGE2 EP2 inh	S1P3 antagonist	KCC2 secondary	KCC2 bumet counter	KCC2 secondary2	HEK counter1	KCC2 ouabain	HEK293 Tl flux2
CCC(CN1CCCC1)NC(=O)C1(c2ccc(F)cc2)CC1 (configuration not stated)	.	-37.3	5.9	.	.	.	.	.	.	.
FC(F)(F)c1ccc(Cl)c(-n2c(-c3cc(C4CC4)[nH]n3)n[nH]c2=S)c1	4.07*	9.2	8.2	7.1	0.0113	0.0157*	0.0354	?	?	0.0122
CCOC(=O)C1=NN(C(=O)COc2ccccc2)C(O)(c2ccc(Cl)cc2)C1 (configuration not stated)	6.71*	-0.2	8.6	-8.8	0.012*	0.0291*	0.0296	0.0135*	0.0257	?
COCCCn1c(SCC(=O)Nc2cccc(OC)c2)nc2ccccc2c1=O	.	-3.4	6.9	.	.	.	.	.	.	.
CCN(CC)S(=O)(=O)c1cc([N+](=O)[O-])ccc1N=Nc1c(O)[nH]c2ccccc12	0.489	5.4	6.2	-0.9	.	.	.	.	.	.
Cn1cnnc1Sc1ccc(/C=C(\CCC(=O)O)c2nc3ccccc3s2)cc1[N+](=O)[O-]	-6.78*	-23.1	7.2	-9.7	0.00574	0.00475	0.0246*	0.00593*	0.0137*	0.00966
CC(C)N1C(=S)SC(C)(C)C1NO (configuration not stated)	-0.408	12.4	6.2	-26.0	.	.	.	.	.	.
COc1ccccc1N1CCN(C(=S)NC(=O)/C=C/c2ccccc2)CC1	6.71*	20.6	5.1	-4.6	0.0059	0.0109*	0.0335	0.0136*	?	0.014*
c1cncc(CN2CCN(Cc3cccnc3)CC2)c1	.	8.6	13.5	.	.	.	.	.	.	.
CC(C)n1nc(C(=O)Nc2nc3ccccc3[nH]2)c2ccccc2c1=O	-3.97*	-10.6	3.7	7.5	0.0146	0.00369	0.0246*	?	0.0135	0.00882
COc1ccccc1Oc1ncnc2c1cnn2-c1ccccc1	-4.97*	-30.1	4.0	2.6	?	0.00564	0.0329	0.00357	0.0148*	0.0115
